Results on 14 compounds are retold here after PubChem BioAssay (NCATS).

The target in experiment [1] is Cytochrome P450 3A4 (Homo sapiens) (UniProt P08684). Kind of experiment: qHTS Assay for Inhibitors and Substrates of Cytochrome P450 3A4 (AID 884). Also: nearly all actives have a fitted effect of over 50% in size. Also: potency is read from the fitted curve at half-maximal effect. The method, boiled down:
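20 nM human CYP3A4 with 25 uM Luciferin-PPXE (at KM) in 200 mM KPO4, preincubated 10 min with compound; NADPH regeneration started a 60 min RT reaction. Luciferin detected by luminescence, normalized to 57 uM ketoconazole as full inhibition.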

The nature of experiment [2]: Confirmation and Secondary Assay for Modulators of Hemoglobin Beta Chain Splicing at IVS2 654 locus (AID 910). Also: % of control where 0% means no effect. The method, boiled down:
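HeLa cells stably carrying EGFP interrupted by mutant beta-globin IVS2-654 intron (CMV-driven) were treated with compound for 2 days at 37C; corrected splicing was scored as total peak GFP intensity per well (488 nm excitation, 500-520 nm emission).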

Experiment [3] is described as follows: Confirmation and Secondary Assay for Modulators of Hemoglobin Beta Chain Splicing at IVS2 705 locus (AID 930).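 Also: HeLa cells stably expressing the EGFP-705 splicing reporter; GFP fluorescence per well restored by corrected splicing of the IVS2-705 intron in EGFP; % of control where 0% means no effect.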 The method, boiled down: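 Read-out: total peak GFP fluorescence per well (488 nm excitation, 500-520 nm emission) by laser-scanning cytometry. Cells: HeLa EGFP-705 splicing reporter, 2 days compound exposure in Optimem/2% FCS.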
For experiment [4], the target named is DNA dC->dU-editing enzyme APOBEC-3G (Homo sapiens) (UniProt Q9HC16). Kind of experiment: qHTS for inhibitors of Vif-A3G interactions: Validation (AID 588379). Also: 0% is about no effect. The procedure, abridged:
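HeLa cells stably expressing Vif and A3G-eYFP, 700 cells/well, incubated overnight at 37 deg C, then exposed to compound overnight at 37 deg C. Inhibition of Vif-mediated degradation read as increased yellow fluorescence (Ex 488/Em 500-530) by laser-scanning cytometry.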
For orientation: qHTS replaces the single test concentration by a dilution series.

Experiment [5] concerns the target Guanine nucleotide-binding protein G(i) subunit alpha-1 (Homo sapiens) (UniProt P63096). In words: qHTS Assay for Inhibitors of RGS12 GoLoco Motif Activity (Green Fluorophore) (AID 879).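 Also: 0% = labeled peptide with Gαi1 and full inhibition = labeled peptide alone without protein; negative values mean loss of peptide binding seen as reduced polarization.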 The procedure, abridged:
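Fluorescence polarization assay: 50 nM Gαi1 with 10 nM FITC-labeled RGS12 GoLoco peptide in 10 mM Tris pH 7.5, 150 mM NaCl, 0.1 mM GDP, 0.05% NP40, 10 min at room temperature with compound.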

Experiment [6] in a line: qHTS Assay for Identification of Small Molecule Agonists for Thrombopoietin (TPO) Signaling Pathway (AID 917). Also: % is scaled to controls: 0 for no effect and ±100 for the full control effect. The procedure, abridged: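 Reporter: GpIIb promoter–luciferase in murine Ba/F3 expressing human TPO receptor. Pre-starved of IL-3 overnight; compounds with 26 pM TPO, 24 hrs, 37 C/5% CO2; luminescence read.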
The target in experiment [7] is Muscarinic acetylcholine receptor M1 (Rattus norvegicus) (UniProt P08482). Kind of experiment: qHTS Assay for Antagonists of Acetylcholine Muscarinic M1 Receptor: Kinetic Measurement of Intracellular Calcium Response (AID 943).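 Also: Fluo-4 calcium signal as peak divided by basal fluorescence over 4 min; nearly all actives have a fitted effect of over 75% in size.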 The procedure, abridged:
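CHO cells stably expressing rat M1 were loaded with no-wash Fluo-4 dye for 1 h at 37C, pre-incubated 10 min with compound, then challenged with EC80 carbachol (100 nM final); kinetic calcium read 4 min, peak/basal ratio.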

The target is the same in experiment [8]. Kind of experiment: qHTS Assay for Antagonists of Acetylcholine Muscarinic M1 Receptor: Measurement of IP-One Response (AID 944). Also: nearly all actives have a fitted effect of over 75% in size. The procedure, abridged: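 CHO cells expressing rat M1 receptor, recovered overnight, were pre-incubated 10 min with compound, then stimulated 30 min with carbachol at EC80 (200 nM) in LiCl-containing buffer, pH 7.4. IP1 accumulation was read by HTRF (620/665 nm).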

For experiment [9], the target named is Pyruvate kinase (Leishmania mexicana) (UniProt Q27686). Kind of experiment: qHTS Validation Assay for Inhibitors of Leishmania Mexicana Pyruvate Kinase (AID 945).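 Also: 0% = DMSO only neutral control wells.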 The method, boiled down:
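Luminescent ATP detection (PKLight) after a 1 h room-temperature reaction of 0.2 nM LmPYK E451W mutant with 0.5 mM PEP and 0.1 mM ADP at pH 7.2. Activity is normalized to DMSO-only control wells.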

For experiment [10], the target named is Pyruvate kinase PKM (Homo sapiens) (UniProt P14618). Kind of experiment: qHTS Assay for Activators of Human Muscle Pyruvate Kinase (AID 954; active = well fitted curve in the direction sought with a large enough effect, not every such curve was filed as active;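 also: 0% = uninhibited enzyme and -100% = no enzyme or full thiadiazolimine inhibition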). The method, boiled down:
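Purified human PKM2 (0.1 nM) with 0.5 mM PEP (Km) and 0.1 mM ADP in 50 mM imidazole pH 7.2, KCl, MgCl2, 1 h at room temperature; ATP formed read by coupled luciferase luminescence. Normalized to no-enzyme/110 uM thiadiazolimine inhibition; 0.3 nM enzyme column for activation.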

Experiment [11] addresses Alpha-galactosidase A (Homo sapiens) (UniProt P06280). Kind of experiment: Counterscreen for Glucocerebrosidase Inhibitors: qHTS Assay for Human alpha-Galactosidase at pH 4.5 (AID 992). Also: 0% is about no effect. The procedure, abridged:
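Human enzyme (2 nM) with 80 uM 4-methylumbelliferyl alpha-D-galactopyranoside in 50 mM citric acid, 0.005% Tween-20, pH 4.5, 20 min at room temperature. Compounds 0.7 nM–77 uM; fluorescence Ex 365/Em 440 after pH 10 stop; AC50 from Hill fits.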
On the technique in general: Counterscreens check selectivity or assay interference.

The target of experiment [12] is alpha-glucosidase (Oryza sativa, rice) (UniProt Q653V4). Kind of experiment: Counterscreen for Glucocerebrosidase Inhibitors: qHTS Assay for Rice alpha-Glucosidase at pH 5.0 (AID 997).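 Also: 0% = full activity with enzyme and -100% = basal without enzyme.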 The procedure, abridged:
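Rice alpha-glucosidase (4 nM final) with 400 uM 4-methylumbelliferyl-alpha-D-glucopyranoside in citrate buffer pH 5.0, 20 min at room temperature, stopped at pH 10; fluorescence 365/440 nm, compounds 0.7 nM–77 uM, AC50 from Hill fits.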

Experiment [13] can be described thus: qHTS profiling for inhibitors of Plasmodium falciparum (3D7) proliferation (AID 743322).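 Also: infected erythrocytes exposed to compound for 72 h before lysis; 100% = DMSO vehicle wells and 0% = 0.29 µM artemisinin.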 To be noted: P. falciparum 3D7 proliferation; at 9.63 µM (top of the series). The method, boiled down: (§1)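 Erythrocytes infected with P. falciparum (0.3% parasitemia, 2.5% hematocrit) incubated with compounds 72 h at 37 C, 5% CO2. Lysis with saponin/Triton buffer containing SYBR Green I, overnight at room temperature in the dark; DNA fluorescence (485/535 nm) normalised to 0.29 uM artemisinin and DMSO.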

Experiment [14] can be described thus: qHTS profiling for inhibitors of Plasmodium falciparum (DD2) proliferation (AID 743323; call rule not given here). To be noted: lower = more inhibition; at 9.63 µM (top of the series). The procedure, abridged:
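P. falciparum Dd2-infected erythrocytes (0.3% parasitemia, 2.5% hematocrit) exposed 72 h at 37 C, 5% CO2. Lysis with SYBR Green, overnight at room temperature, fluorescence 485/535 nm; normalized to 0.29 uM artemisinin and DMSO.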

Experiment [15] in a line: qHTS profiling of the MIPE4 collection as inhibitors of Plasmodium falciparum (3D7) proliferation (AID 743344; call rule not given here;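 also: scaled between DMSO vehicle wells and 0.29 µM artemisinin as full inhibition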). To be noted: P. falciparum 3D7 in erythrocytes, SYBR Green DNA fluorescence, 72 h; at 9.64 µM (top of the series). The procedure, abridged:
as §1

Experiment [16] in a line: qHTS profiling of the MIPE4 collection as inhibitors of Plasmodium falciparum (DD2) proliferation (AID 743345; call rule not given here). To be noted: P. falciparum Dd2 in erythrocytes, SYBR Green DNA, 72 h; at 9.64 µM (top of the series). The procedure, abridged:
as §1

Experiment [17] is described as follows: qHTS profiling of the MIPE4 collection as inhibitors of Plasmodium falciparum (DD2) proliferation (Rep 2) (AID 743346; call rule not given here). To be noted: P. falciparum Dd2 in erythrocytes, SYBR Green DNA, 72 h; at 9.64 µM (top of the series). The method, boiled down:
as §1

Experiment [18] can be described thus: qHTS profiling of the MIPE4 collection as inhibitors of Plasmodium falciparum (HB3) proliferation (AID 743347; call rule not given here;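 also: plate controls were DMSO vehicle wells for no effect and artemisinin wells for full effect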). To be noted: P. falciparum HB3 in erythrocytes, SYBR Green DNA, 72 h; at 9.64 µM (top of the series). The procedure, abridged:
as §1

Experiment [19] can be described thus: qHTS Assay for Identifying Gametocytocidal Compounds (AID 743244). Also: potency is read from the fitted curve at half-maximal effect. To be noted: P. falciparum 3D7 stage III-V gametocytes, alamarBlue, 72 h; max response: stronger effect = lower value. The method, boiled down: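 Compounds are pinned into medium, gametocytes (stage III–V, 3D7, 20,000 cells/well) added, and plates held 72 h at 37 °C in 5% CO2. AlamarBlue follows for 24 h before fluorescence reading.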

Experiment [20] is described as follows: qHTS profiling for inhibitors of Plasmodium falciparum (HB3) proliferation (AID 743324).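 Also: 100% = DMSO vehicle wells and 0% = artemisinin-treated control wells.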 To be noted: Plasmodium falciparum HB3 blood-stage proliferation; at 9.63 µM (top of the series). The procedure, abridged: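 P. falciparum HB3 grown in erythrocytes (0.3% parasitemia, 2.5% hematocrit final) with compound for 72 h at 37 C, 5% CO2. Parasite DNA detected by SYBR Green after saponin/triton lysis overnight; normalized to 0.29 uM artemisinin and DMSO.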

Results filed as inconclusive are left out. The source made the active and inactive calls. Unless noted, calls follow the shape of the dose curve; as a rule, active = well fitted curve in the direction sought with a large enough effect; inconclusive = small, poorly fitted or top-dose-only effect, or another doubt; inactive = no such curve, though single readings can be large; an effect the other way counts as inactive or inconclusive.

Chain of DNA dC->dU-editing enzyme APOBEC-3G (Homo sapiens) (Q9HC16 whole entry, looked up): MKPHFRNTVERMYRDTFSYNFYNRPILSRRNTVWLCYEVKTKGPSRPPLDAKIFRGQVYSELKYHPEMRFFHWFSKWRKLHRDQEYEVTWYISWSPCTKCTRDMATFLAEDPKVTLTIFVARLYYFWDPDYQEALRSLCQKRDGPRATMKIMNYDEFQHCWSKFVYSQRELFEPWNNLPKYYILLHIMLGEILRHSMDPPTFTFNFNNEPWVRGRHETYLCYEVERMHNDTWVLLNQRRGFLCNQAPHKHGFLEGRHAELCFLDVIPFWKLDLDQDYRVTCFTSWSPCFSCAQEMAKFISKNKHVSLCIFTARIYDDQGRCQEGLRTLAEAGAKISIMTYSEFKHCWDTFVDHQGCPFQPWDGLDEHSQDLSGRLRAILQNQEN
Chain of Cytochrome P450 3A4 (Homo sapiens) (P08684 whole entry, looked up): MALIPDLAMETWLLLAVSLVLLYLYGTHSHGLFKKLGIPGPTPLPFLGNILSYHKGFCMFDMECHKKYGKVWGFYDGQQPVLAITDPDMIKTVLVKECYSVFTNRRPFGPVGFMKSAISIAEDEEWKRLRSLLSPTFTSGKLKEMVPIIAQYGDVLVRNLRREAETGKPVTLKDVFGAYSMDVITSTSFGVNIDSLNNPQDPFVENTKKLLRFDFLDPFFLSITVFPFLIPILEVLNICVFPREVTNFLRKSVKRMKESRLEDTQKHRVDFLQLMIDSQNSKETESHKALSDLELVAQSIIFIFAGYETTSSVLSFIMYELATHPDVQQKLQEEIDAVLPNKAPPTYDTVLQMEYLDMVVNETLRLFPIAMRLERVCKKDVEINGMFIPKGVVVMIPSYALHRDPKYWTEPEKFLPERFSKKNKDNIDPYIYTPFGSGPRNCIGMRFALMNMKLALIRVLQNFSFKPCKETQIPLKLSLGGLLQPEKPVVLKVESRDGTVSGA
Chain of Muscarinic acetylcholine receptor M1 (Rattus norvegicus) (P08482 whole entry, looked up): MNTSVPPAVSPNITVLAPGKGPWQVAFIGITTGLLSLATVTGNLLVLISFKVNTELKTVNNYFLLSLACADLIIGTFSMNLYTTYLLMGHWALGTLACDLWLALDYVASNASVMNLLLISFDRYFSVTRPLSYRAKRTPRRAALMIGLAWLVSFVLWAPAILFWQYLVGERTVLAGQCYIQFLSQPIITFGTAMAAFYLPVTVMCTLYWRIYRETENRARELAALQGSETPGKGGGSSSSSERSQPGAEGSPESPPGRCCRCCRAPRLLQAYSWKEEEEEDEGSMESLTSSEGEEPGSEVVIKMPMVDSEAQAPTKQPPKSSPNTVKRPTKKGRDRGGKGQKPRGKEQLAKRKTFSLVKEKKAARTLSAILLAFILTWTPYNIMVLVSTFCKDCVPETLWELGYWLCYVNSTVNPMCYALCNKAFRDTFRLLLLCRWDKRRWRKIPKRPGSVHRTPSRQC
Chain of Pyruvate kinase PKM (Homo sapiens) (P14618 whole entry, looked up): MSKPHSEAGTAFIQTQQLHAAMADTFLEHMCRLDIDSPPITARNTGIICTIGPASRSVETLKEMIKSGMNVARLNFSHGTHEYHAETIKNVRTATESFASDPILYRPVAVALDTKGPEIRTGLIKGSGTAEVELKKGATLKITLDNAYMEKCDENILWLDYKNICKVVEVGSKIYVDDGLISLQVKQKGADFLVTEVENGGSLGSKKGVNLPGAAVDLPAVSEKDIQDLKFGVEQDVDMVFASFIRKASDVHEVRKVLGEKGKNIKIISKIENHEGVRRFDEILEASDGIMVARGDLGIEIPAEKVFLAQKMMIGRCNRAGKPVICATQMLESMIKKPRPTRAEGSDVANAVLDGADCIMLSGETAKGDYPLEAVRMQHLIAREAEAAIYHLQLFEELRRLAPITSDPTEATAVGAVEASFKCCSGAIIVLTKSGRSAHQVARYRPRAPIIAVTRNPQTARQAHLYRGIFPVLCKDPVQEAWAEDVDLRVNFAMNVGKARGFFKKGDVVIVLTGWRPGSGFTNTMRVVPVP
Chain of Guanine nucleotide-binding protein G(i) subunit alpha-1 (Homo sapiens) (P63096 whole entry, looked up): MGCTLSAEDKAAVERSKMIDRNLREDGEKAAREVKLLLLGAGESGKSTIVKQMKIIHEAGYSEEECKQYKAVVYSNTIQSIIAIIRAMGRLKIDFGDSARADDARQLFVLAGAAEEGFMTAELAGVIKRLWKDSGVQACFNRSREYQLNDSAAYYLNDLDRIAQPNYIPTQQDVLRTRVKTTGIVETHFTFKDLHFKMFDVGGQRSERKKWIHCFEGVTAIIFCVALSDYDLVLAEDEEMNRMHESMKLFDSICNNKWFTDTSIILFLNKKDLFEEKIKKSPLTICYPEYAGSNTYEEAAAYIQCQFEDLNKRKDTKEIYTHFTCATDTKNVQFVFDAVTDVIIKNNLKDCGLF
Chain of Pyruvate kinase (Leishmania mexicana) (Q27686 2-499 E452W): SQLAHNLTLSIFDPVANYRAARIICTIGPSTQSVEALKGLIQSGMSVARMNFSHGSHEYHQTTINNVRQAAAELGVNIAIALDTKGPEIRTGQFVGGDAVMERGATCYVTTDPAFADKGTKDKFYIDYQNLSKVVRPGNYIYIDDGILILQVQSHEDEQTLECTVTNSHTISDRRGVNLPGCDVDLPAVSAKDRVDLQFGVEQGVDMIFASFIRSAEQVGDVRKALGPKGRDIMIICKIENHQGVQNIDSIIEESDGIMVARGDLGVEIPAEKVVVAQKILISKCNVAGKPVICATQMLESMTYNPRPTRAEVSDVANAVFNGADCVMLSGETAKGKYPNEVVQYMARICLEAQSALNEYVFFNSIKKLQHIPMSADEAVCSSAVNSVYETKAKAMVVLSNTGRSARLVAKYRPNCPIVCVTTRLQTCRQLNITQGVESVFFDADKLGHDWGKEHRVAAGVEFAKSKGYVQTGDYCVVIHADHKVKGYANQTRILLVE
Chain of Alpha-galactosidase A (Homo sapiens) (P06280 whole entry, looked up): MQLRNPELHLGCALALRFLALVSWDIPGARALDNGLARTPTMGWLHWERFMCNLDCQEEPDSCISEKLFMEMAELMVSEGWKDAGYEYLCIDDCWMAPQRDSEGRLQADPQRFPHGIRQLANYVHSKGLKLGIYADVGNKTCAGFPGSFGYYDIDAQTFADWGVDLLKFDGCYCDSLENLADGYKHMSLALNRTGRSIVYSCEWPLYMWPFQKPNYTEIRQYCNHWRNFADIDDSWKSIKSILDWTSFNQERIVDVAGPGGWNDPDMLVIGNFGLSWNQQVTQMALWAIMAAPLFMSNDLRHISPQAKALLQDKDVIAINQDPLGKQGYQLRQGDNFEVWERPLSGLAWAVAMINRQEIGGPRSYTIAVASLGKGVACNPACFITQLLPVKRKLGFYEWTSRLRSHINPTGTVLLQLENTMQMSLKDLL

For `C#C[C@@]1(OC(C)=O)CC[C@@H]2[C@@H]3CCC4=C[C@@H](OC(C)=O)CC[C@H]4[C@H]3CC[C@]21C`, the Potency entry in experiment [1] was “inactive”.

On to `CS(=O)(=O)Nc1cccc(-c2nc(Nc3ccccc3)c3ccccc3n2)c1`, for which the Potency entry in experiment [2] and in [3] was “inactive” in each case.

As to `COc1cc2cc3c4cc(OC)c(OC)cc4cc[n+]3c(C)c2cc1OC`, in experiment [1], the Potency is 15.8 µM (active). Also, the Potency entry in [2] and in experiment [3] was “inactive” throughout.

`C[C@H]1CC[C@@H]2[C@@H](C)[C@H]3[C@H](C[C@H]4[C@@H]5CC=C6C[C@@H](O[C@]7(O[C@H]8O[C@@H](C)[C@@H](O)[C@@H](O)[C@@H]8O)C[C@@H](O[C@@H]8O[C@H](CO)[C@@H](O)[C@H](O)[C@@H]8O)[C@@H](O)[C@H](CO)O7)CC[C@]6(C)[C@H]5CC[C@@]34C)N2C1`: in experiment [1], the Potency entry is “inactive”.

As to `Cc1ccc2c(c1)c1c3n2CCN[C@H]3CCC1`, the result in experiment [4] was inactive.

`CC(=C(CCOP(=O)(O)O)SC(=O)c1ccccc1)N(C=O)Cc1cnc(C)nc1N`: the Potency result in experiment [2] and in experiment [3] was “inactive” in each case.

For `COc1ccc(CNc2ncncc2-c2ccccc2CN(C)C)c(OC)c1`, in [1], the Potency is 0.398 µM (active). Further, the Potency entry in [2] and in experiment [3] was “inactive” throughout.

Turning to `COc1cc(C2Oc3cc(C4Oc5cc(O)cc(O)c5C(=O)C4O)ccc3OC2CO)ccc1O` (stereo not drawn), the Potency entry in [2] and in experiment [3] was “inactive” in each case.

With `Fc1ccc(Nc2nc(-c3cccnc3)nc3ccccc23)cc1`, the Potency entry in [2] and in experiment [3] was “inactive” each time.

With `CC(=O)/C(C)=N\O`, the compound was classed as inactive in experiment [5], in experiment [6], in experiment [7], in [8], in experiment [9] and in [10]. The call in [11], in experiment [12] and in [4] was inactive.

As for `COc1ccc([C@@H]2CC(=O)c3c(O)cc(O)cc3O2)cc1O`, the Potency in experiment [1] was 15.8 µM (active). For the same compound, in [4], the call was inactive.

For the compound `CO[C@@H]1C=CO[C@]2(C)Oc3c(C)c(O)c4c(O)c(c(C=NN5CCN(C)CC5)c(O)c4c3C2=O)NC(=O)C(C)=CC=C[C@H](C)[C@H](O)[C@H](C)[C@H](O)[C@H](C)[C@H](OC(C)=O)[C@H]1C`, the remaining parasite growth % (stronger effect = lower value) in experiment [13] came to 5.75%. The compound further returned an activity, percent of control in [14] of 4.21%. The same compound came in with a parasite growth, % of DMSO control in experiment [15] of 5.98%. This compound yielded a parasite growth remaining, % of DMSO control (lower = more inhibition) in experiment [16] of 11.9%. Also, the parasite growth, % of control (lower = inhibition) in [17] was determined as 22.5%. In addition, in experiment [18], the growth, % of control was 5.71%.

Turning to `O[C@H](c1cc(C(F)(F)F)nc2c(C(F)(F)F)cccc12)[C@H]1CCCCN1`, the Potency in experiment [19] was 0.0894 µM (active). The remaining parasite growth % (stronger effect = lower value) in experiment [13] is -0.0865%. The compound also came in with an activity, percent of control in [14] of 1.34%. In addition, the remaining proliferation (% of control), lower = more inhibition in [20] turned out to be 0.677%. Also, in experiment [15], the parasite growth, % of DMSO control came to 8.08%. Further, the parasite growth remaining, % of DMSO control (lower = more inhibition) in [16] came to 8.4%. In experiment [17], this compound registered a parasite growth, % of control (lower = inhibition) of 18.7%. In addition, in [18], the growth, % of control stood at 4.87%.

`CC(=O)OCC(=O)[C@@]1(OC(C)=O)[C@H](C)C[C@H]2[C@@H]3C[C@H](F)C4=CC(=O)C=C[C@@]4(C)[C@]3(F)[C@H](O)C[C@@]21C`: the Potency result in [1] was “inactive”.
